# Experimental data taken from the supplement of paper PMC12636033.
# ± gives the standard deviation of the averaged measurements. The full ranking holds about 33,000 sequences; the median of “E-score (rank enrichment, -0.5 to 0.5)” is about -0.0075, and the highest 2% start at about 0.23. What follows is part of a selection rich in the highest values, with near analogues and random picks from the rest.
# System: WT Max(13-93) synthetic (M65Nle)
# Test: PBM 8-mer E-score (E-score (rank enrichment, -0.5 to 0.5)); higher = stronger preferential binding
# Protocol: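 Protein binding microarray (universal PBM chip covering all 10-mers in fixed probe flanks) with chemically synthesized human Max(13-93) bHLH-LZ analogs (not full-length Max) bearing noncanonical residues (hArg, Tha, Aib, Nle at 65) and aromatic Cys staples. Read-out per 8-mer (and its reverse complement): E-score (rank-based enrichment, -0.5 to 0.5) and Z-score of median probe intensity.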
row,Sequence,PBM 8-mer E-score
1,GGTATCTA,0.0126 ± 0.011
2,ACTCTGAA,-0.0606 ± 0.013
3,AGCAGCTA,-0.199 ± 0.04
4,AGTGTCAA,0.122 ± 0.14
5,AAAGATAG,0.0319 ± 0.07
6,ACGTGTGG,0.3 ± 0.048
7,CTTTTCTA,0.0691 ± 0.035
8,GCATGGTA,0.185 ± 0.032
9,AAACGCGT,0.0714 ± 0.1
10,CACATGCG,0.29 ± 0.047
11,GGACTGAC,-0.163 ± 0.079
12,AATCAACA,0.283 ± 0.051
13,ATAATCAA,0.15 ± 0.011
14,AATACCAT,0.239 ± 0.0086
15,ACTCGTTA,-0.0291 ± 0.015
16,ACGTGAAA,0.279 ± 0.041
17,CAAAATGG,0.116 ± 0.0099
18,CTTAACAC,0.135 ± 0.068
19,CGTGGCCC,0.0336 ± 0.14
20,TGGGCACA,0.0612 ± 0.062
21,CATTATAA,0.107 ± 0.051
22,CCCACGCA,-0.00155 ± 0.1
23,CTTTCGTC,0.0247 ± 0.074
24,CTAACACA,0.121 ± 0.13
25,ATAGCCTG,-0.155 ± 0.11

row,Sequence,PBM 8-mer E-score
1,AAATATAG,0.238 ± 0.099
2,AAGTGACT,-0.00483 ± 0.05
3,GCATGTAC,0.197 ± 0.093
4,CCAAGGCG,-0.191 ± 0.077
5,ACAAAAAA,0.251 ± 0.016
6,AAAGAGAT,-0.0586 ± 0.1
7,GATGTGCA,0.052 ± 0.059
8,GGTGGAAA,0.0407 ± 0.064
9,GCCACTGA,-0.158 ± 0.074
10,ACTGCAGT,-0.0688 ± 0.15
11,GAATGACA,0.0853 ± 0.076
12,AGATTACC,-0.00321 ± 0.065
13,CCAAACAC,0.242 ± 0.076
14,ACATGTTA,0.267 ± 0.008
15,ATATGTAA,0.239 ± 0.05
16,CACATATA,0.301 ± 0.098
17,GAGTGGTA,-0.108 ± 0.011
18,ACTGTCCC,0.1452 ± 0.001
19,CACCTGGC,0.0136 ± 0.041
20,CCTAGAAC,-0.0877 ± 0.0018
21,CAATAAAC,0.139 ± 0.04
22,GGCGGGAA,0.0202 ± 0.047
23,AATCCAAC,0.0162 ± 0.14
24,GTACACGA,0.246 ± 0.037
25,ATGCAACG,0.0584 ± 0.039

row,Sequence,PBM 8-mer E-score
1,CTCAAACA,0.117 ± 0.014
2,CCACGTTA,0.3 ± 0.019
3,CAATGTGG,0.133 ± 0.072
4,CCAATGTA,-0.0337 ± 0.034
5,ACCAATCG,0.0164 ± 0.0081
6,GAACATAA,0.16 ± 0.059
7,AAACGTGG,0.206 ± 0.021
8,AAGACACC,-0.137 ± 0.085
9,AAGAACAC,0.156 ± 0.11
10,ACCGGCAC,0.0185 ± 0.12
11,TACGGTCA,-0.0681 ± 0.052
12,CCTCGACC,-0.128 ± 0.09
13,ACGCGGAC,0.112 ± 0.0026
14,GCAGGATA,-0.184 ± 0.065
15,CAGACATC,-0.0722 ± 0.089
16,ACAGCAGT,-0.155 ± 0.016
17,CTGATCAG,-0.107 ± 0.14
18,CTACACTC,-0.0808 ± 0.031
19,CCATTACA,0.165 ± 0.0069
20,TTATTGAA,0.254 ± 0.0091
21,GTGGGGAA,0.205 ± 0.11
22,GTTTCGTA,0.0743 ± 0.067
23,GCGGTACC,-0.176 ± 0.019
24,CTAATCCC,0.144 ± 0.024
25,AGGGTGCC,-0.11 ± 0.043

row,Sequence,PBM 8-mer E-score
1,CGACGTGC,-0.0266 ± 0.031
2,ACATACAG,0.219 ± 0.059
3,ACGTGGCT,0.286 ± 0.018
4,ATATTAGC,0.124 ± 0.022
5,ACATACAT,0.26 ± 0.042
6,AAACTACA,0.219 ± 0.021
7,ATCACGTA,0.174 ± 0.1
8,ATATATAT,0.0942 ± 0.12
9,AGGCGTCC,-0.0473 ± 0.0037
10,ATGGTGCG,-0.0696 ± 0.06
11,AAATATGA,0.261 ± 0.023
12,TGTAAGAA,0.12121 ± 1.4e-05
13,AACATACA,0.26 ± 0.062
14,GGCGACTA,-0.0354 ± 0.12
15,CACGCGGA,0.351 ± 0.014
16,CACGCATG,0.184 ± 0.066
17,AGAAACTC,-0.0484 ± 0.078
18,GTGAGGGA,-0.116 ± 0.061
19,GTTCAGCA,0.0207 ± 0.087
20,ATATAGTG,0.2556 ± 0.0011
21,AACAGACA,0.184 ± 0.011
22,CACATGAA,0.1797 ± 0.00019
23,ATAACAAC,0.265 ± 0.079
24,TCACGTAA,0.129 ± 0.01
25,GCCAACGA,-0.0918 ± 0.043

row,Sequence,PBM 8-mer E-score
1,AATGGAAG,0.0617 ± 0.11
2,CGCGTGAG,0.0752 ± 0.04
3,CAATGGAG,0.0245 ± 0.12
4,GTATGACA,0.245 ± 0.062
5,ACACGTAT,0.192 ± 0.027
6,GACCTTAC,-0.127 ± 0.056
7,ACGGGATG,-0.083 ± 0.16
8,GCGCTCAC,-0.00351 ± 0.038
9,CATCGAGA,-0.0265 ± 0.036
10,ACGAAAAA,0.221 ± 0.056
11,CGGGTACG,-0.133 ± 0.043
12,CAGACACG,-0.0764 ± 0.14
13,ATACTGTG,0.012 ± 0.036
14,TATCAACA,0.192 ± 0.053
15,TTGGACAA,0.137 ± 0.038
16,CCAATTCG,0.00099 ± 0.067
17,CCGACGTA,-0.103 ± 0.022
18,AATGTGGA,0.0921 ± 0.085
19,AGAATGCC,-0.0707 ± 0.0056
20,GTCCCGCA,-0.141 ± 0.005
21,CTTGTAGA,-0.146 ± 0.15
22,GTTCATTA,0.113 ± 0.06
23,ACATTGTG,0.26 ± 0.054
24,GTTTGAAA,0.277 ± 0.019
25,AGCCCGTC,-0.151 ± 0.071

row,Sequence,PBM 8-mer E-score
1,AGTGACCA,-0.0103 ± 0.17
2,ATATAACC,0.0791 ± 0.029
3,AACCCCCT,-0.12 ± 0.022
4,TAAAATGA,0.153 ± 0.019
5,CGACTAAA,-0.00903 ± 0.06
6,ATATAAGA,0.257 ± 0.1
7,ACGATATG,0.0765 ± 0.093
8,ATAGCAGG,-0.0492 ± 0.15
9,ATATTTAA,0.302 ± 0.021
10,ATCAGACG,-0.142 ± 0.13
11,AATAGAGT,0.0159 ± 0.021
12,CGTTATCA,0.044 ± 0.015
13,AAGGCCCA,-0.0696 ± 0.03
14,GACATGTC,0.163 ± 0.042
15,GGTGGCAC,-0.131 ± 0.071
16,AACGTGGA,0.153 ± 0.036
17,CAAACATG,0.17 ± 0.13
18,CTTAAGTA,0.0679 ± 0.077
19,ACAGCGTG,0.235 ± 0.013
20,AAATATAA,0.24 ± 0.048
21,AACACATT,0.13 ± 0.017
22,AAGAAATG,0.101 ± 0.04
23,TCGGACCA,-0.114 ± 0.059
24,TTGATAAA,0.25 ± 0.021
25,AAATGCAT,0.229 ± 0.035

row,Sequence,PBM 8-mer E-score
1,GGTGTATA,0.108 ± 0.039
2,GGAGTGCC,-0.11 ± 0.012
3,ATTGTGCC,0.174 ± 0.071
4,GATCAACA,-0.0789 ± 0.16
5,CGTGGAAA,0.267 ± 0.071
6,TACGTATA,0.094 ± 0.091
7,GAGCATAA,0.0772 ± 0.044
8,ACTAGTAT,0.184 ± 0.02
9,ATGGACAA,0.0228 ± 0.022
10,ACCGTTGA,-0.15 ± 0.014
11,CCGGTCCA,-0.194 ± 0.12
12,AATGCAAT,0.237 ± 0.029
13,CAGCATAC,0.0204 ± 0.073
14,AAATTCGG,0.0747 ± 0.038
15,CGTTCGTA,0.0244 ± 0.0097
16,ATAACACG,0.307 ± 0.0054
17,ATAACGTG,0.261 ± 0.046
18,AATGCGCC,-0.0607 ± 0.1
19,ACAGCAGA,-0.0839 ± 0.019
20,TAGGTGCA,0.0931 ± 0.075
21,ATAATTAC,0.232 ± 0.019
22,AATTACAT,0.135 ± 0.0071
